Screens (PubChem BioAssay)
The list is not random: actives were taken first. Their share in the collection is about 2.3%.
Pf Dd2 inh: inhibitors of Plasmodium falciparum Dd2 growth. P. falciparum Dd2 growth, SYBR Green, 72 h; stronger effect = lower value. activity change, % at 10 µM. 2.3% of 94,000 active; in the data active means activity change below about -80%; inconclusive means no clear call, values can overlap the other calls
C diff growth: inhibitors of Clostridium difficile growth; Clostridium difficile clinical isolate growth, OD600, 24 h; stronger effect = lower value; growth activity, negative = inhibition, % at 16 µg/mL (by protocol); 0.25% of 86,000 active; AID 1259249;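 active means mean growth activity at or below -80% and every replicate also at or below -80%; inconclusive means mean at or below -80% but some replicate above -80%; inactive means mean growth activity above -80%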;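 further: 0% = DMSO wells and -100% = levofloxacin 16 µg/mL wells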
Numbers without * were called inactive; ? = inconclusive; nt = no result given; ! = not confirmed by another sample.

SMILES	Pf Dd2 inh	C diff growth
CN1c2ccc(C#Cc3cccnc3)cc2[C@@H]2[C@@H](CCN2C(=O)C2CCCC2)[C@@H]1CO	-74	13
C[C@@H]1CCCCO[C@@H](CN(C)S(=O)(=O)c2ccc(Cl)cc2)[C@H](C)CN([C@H](C)CO)C(=O)c2cc(NC(=O)c3ccccc3)ccc2O1	-85*	2
COc1ccccc1CN1CC[C@@H]2[C@H]1c1cc(-c3cccc(F)c3)ccc1N[C@@H]2CO	-76	-1
O=C(C[C@@H]1C[C@H]2c3cc(NC(=O)C4CCOCC4)ccc3O[C@H]2[C@H](CO)O1)NCc1ccc(Oc2ccccc2)cc1	-68	nt
CN(C)CCCNC(=O)C[C@@H]1CC[C@@H]2[C@H](COC[C@@H](O)CN2S(=O)(=O)c2ccc(Cl)cc2)O1	12	10
CC(C)NC(=O)Nc1cccc2c1O[C@H](CN(C)C(=O)Nc1ccc(F)cc1)[C@H](C)CN([C@H](C)CO)C2=O	16	-4
C[C@H](CO)N1C[C@H](C)[C@@H](CN(C)Cc2ccc(C(F)(F)F)cc2)Oc2ccc(NC(=O)C3CCCCC3)cc2CC1=O	-6	76
C[C@H](CO)N1C[C@H](C)[C@@H](CN(C)S(=O)(=O)c2ccc(F)cc2)OCc2ccccc2-c2c(n(C)c3ccccc23)C1=O	-23	nt
C[C@@H]1CCCCO[C@@H](CN(C)C)[C@@H](C)CN([C@@H](C)CO)C(=O)c2cc(NC(=O)Nc3cccc4ccccc34)ccc2O1	nt	6
Cc1cccc(S(=O)(=O)N2CC[C@@H]3[C@H](CO)N(C)c4ccc(C#Cc5ccc(F)cc5)cc4[C@@H]32)c1	-72	-98*
C[C@@H]1CN([C@@H](C)CO)C(=O)c2cc(NC(=O)Nc3ccc(F)cc3)ccc2O[C@@H](C)CCCCO[C@H]1CN(C)Cc1ccc(Cl)c(Cl)c1	-68	nt
CO[C@H]1CN(C)C(=O)c2ccc(NC(=O)c3ccc(-c4ccccc4)cc3)cc2OC[C@@H](C)NC[C@H]1C	-86*	nt
C[C@@H]1CN([C@@H](C)CO)C(=O)c2cc(NS(=O)(=O)c3ccc(Cl)cc3)ccc2O[C@H]1CN(C)CC1CC1	-4	4
Cc1noc(C)c1NC(=O)N[C@H]1CC[C@@H](CC(=O)N2CCN(C)CC2)O[C@@H]1CO	-29	-7
Cc1noc(C)c1NC(=O)Nc1ccc2c(c1)C(=O)N([C@@H](C)CO)C[C@@H](C)[C@H](CN(C)S(=O)(=O)c1cn(C)cn1)OCCCC[C@@H](C)O2	34	-6
COc1ccc(NC(=O)N(C)C[C@@H]2Oc3ncc(-c4cccnc4)cc3C(=O)N([C@@H](C)CO)C[C@H]2C)cc1	30	0
C[C@H]1CCCCO[C@@H](CN(C)C(=O)C2CCCCC2)[C@@H](C)CN([C@@H](C)CO)C(=O)c2cc(NC(=O)Nc3ccc(C(F)(F)F)cc3)ccc2O1	-89*	1
COc1ccc(S(=O)(=O)Nc2ccc3c(c2)C(=O)N([C@@H](C)CO)C[C@H](C)[C@@H](CN(C)Cc2ccc(-c4ccccc4)cc2)O3)cc1	-20	13
O=S(=O)(c1ccc(F)cc1)N1C[C@@H]2N[C@H](C1)C2c1ccc(-c2ccc(F)cc2)cc1 (stereo partly drawn)	-88*!	9
COc1ccc2c3c([nH]c2c1)[C@H](CO)N(C(=O)CN(C)C)CC31CCN(C(=O)c2cccnc2)CC1	33	1
COc1ccccc1CN1[C@H](CO)[C@@H](c2ccccc2)C12CN(C(C)=O)C2	-47	-6
O=C(C[C@H]1CC[C@@H]2[C@H](COC[C@@H](O)CN2C(=O)Nc2cc(Cl)cc(Cl)c2)O1)N1CCOCC1	nt	55
COc1cccc(S(=O)(=O)N(C)C[C@@H]2OCc3ccccc3-c3c(n(C)c4ccccc34)C(=O)N([C@@H](C)CO)C[C@H]2C)c1	-7	-6
COc1ccccc1NC(=O)N1CCCCN2[C@@H](CO)[C@@H](c3ccc(-c4cccc(C)c4)cc3)[C@@H]2C1	-83*	-80*
COc1ccc(S(=O)(=O)N(C)C[C@@H]2OCCCC[C@H](C)Oc3ccc(NC(=O)Nc4ccc(C(F)(F)F)cc4)cc3C(=O)N([C@@H](C)CO)C[C@H]2C)cc1	-86*	6
SMILES	Pf Dd2 inh	C diff growth
CCCNC(=O)N1CC2(C1)[C@@H](c1ccccc1)[C@@H](CO)N2CC1CC1	21	5
CO[C@@H]1CN(C)C(=O)c2ccc(NC(=O)c3ccc(-c4ccccc4)cc3)cc2OC[C@@H](C)NC[C@H]1C	-87*	42
Cc1ccc(-c2ccc(C3[C@@H]4CN(S(=O)(=O)c5ccc(C)cc5)C[C@H]3N4)cc2)cc1 (stereo partly drawn)	-21	-97*
CCCC#Cc1cnc2c(c1)C(=O)N([C@@H](C)CO)C[C@H](C)[C@H](CN(C)C(=O)Nc1cccc(F)c1)O2	-88*	1
C[C@H](C(=O)N(C)C[C@H]1OCc2ccccc2-c2c(n(C)c3ccccc23)C(=O)N([C@H](C)CO)C[C@@H]1C)c1ccccc1	-51	26
Cc1ccc(S(=O)(=O)N(C)C[C@H]2OCc3ccccc3-c3c(n(C)c4ccccc34)C(=O)N([C@@H](C)CO)C[C@H]2C)cc1	-86*	nt
CCCNC(=O)N1C[C@@H](O)COC[C@@H]2O[C@@H](CC(=O)N[C@@H]3CCN(Cc4ccccc4)C3)CC[C@H]21	nt	-1
CCC(=O)N1CC(=O)N2[C@@H](CO)[C@@H](c3ccc(C#CCc4ccccc4)cc3)[C@@H]2C1	-11	-15
